# According to ChEMBL document CHEMBL5724796, “Tm Shift (DSF) assay results for EUbOPEN Chemogenomics Library” (2024):
# Key:
# Conditions in all cases: Compound concentration 20.0 uM
# [1] = biological target: Tyrosine-protein kinase ABL1 (Homo sapiens) (UniProt P00519)
# [2] = biological target: Bromodomain-containing protein 4 (Homo sapiens) (UniProt O60885)
# [3] = biological target: Cyclin-dependent kinase 2 (Homo sapiens) (UniProt P24941)
# [4] = biological target: Casein kinase I isoform delta (Homo sapiens) (UniProt P48730)
# Sequence of Casein kinase I isoform delta (Homo sapiens) (P48730 whole entry, looked up, canonical isoform): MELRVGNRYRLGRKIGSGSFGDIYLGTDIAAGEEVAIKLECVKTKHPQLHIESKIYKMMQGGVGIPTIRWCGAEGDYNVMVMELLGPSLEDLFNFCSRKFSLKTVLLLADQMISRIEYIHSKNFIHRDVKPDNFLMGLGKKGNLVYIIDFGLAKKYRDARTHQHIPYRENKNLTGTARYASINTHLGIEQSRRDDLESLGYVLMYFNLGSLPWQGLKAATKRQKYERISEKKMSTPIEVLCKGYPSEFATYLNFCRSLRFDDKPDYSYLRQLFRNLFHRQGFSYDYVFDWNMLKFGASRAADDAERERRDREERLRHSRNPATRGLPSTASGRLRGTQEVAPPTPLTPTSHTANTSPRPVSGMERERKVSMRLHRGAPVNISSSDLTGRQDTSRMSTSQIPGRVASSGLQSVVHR
# [5] = biological target: Glycogen synthase kinase-3 beta (Homo sapiens) (UniProt P49841)
# Sequence of Glycogen synthase kinase-3 beta (Homo sapiens) (P49841 whole entry, looked up): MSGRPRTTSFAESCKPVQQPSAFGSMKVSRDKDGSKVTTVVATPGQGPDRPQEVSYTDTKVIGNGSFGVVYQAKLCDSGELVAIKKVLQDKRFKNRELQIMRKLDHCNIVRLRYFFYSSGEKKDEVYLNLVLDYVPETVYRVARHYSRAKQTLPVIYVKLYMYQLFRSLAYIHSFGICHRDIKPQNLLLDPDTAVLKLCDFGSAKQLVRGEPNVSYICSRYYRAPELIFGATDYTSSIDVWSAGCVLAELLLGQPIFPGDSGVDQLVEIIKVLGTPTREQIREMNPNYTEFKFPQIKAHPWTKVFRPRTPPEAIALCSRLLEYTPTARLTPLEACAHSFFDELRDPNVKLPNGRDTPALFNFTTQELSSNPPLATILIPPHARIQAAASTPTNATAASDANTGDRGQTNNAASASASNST
# [6] = biological target: Mitogen-activated protein kinase 1 (Homo sapiens) (UniProt P28482)
# Sequence of Mitogen-activated protein kinase 1 (Homo sapiens) (P28482 whole entry): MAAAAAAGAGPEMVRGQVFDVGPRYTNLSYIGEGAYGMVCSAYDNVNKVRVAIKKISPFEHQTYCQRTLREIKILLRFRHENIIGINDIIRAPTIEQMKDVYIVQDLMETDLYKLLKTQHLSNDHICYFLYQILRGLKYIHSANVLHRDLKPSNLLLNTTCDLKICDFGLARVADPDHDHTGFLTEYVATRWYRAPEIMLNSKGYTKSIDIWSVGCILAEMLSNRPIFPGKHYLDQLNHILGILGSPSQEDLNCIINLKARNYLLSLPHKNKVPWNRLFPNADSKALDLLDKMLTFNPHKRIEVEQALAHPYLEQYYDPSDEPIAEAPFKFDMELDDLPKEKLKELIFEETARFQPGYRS
# [7] = biological target: T1, Aurora kinase A (Homo sapiens) (UniProt O14965)
# T1 sequence (whole entry): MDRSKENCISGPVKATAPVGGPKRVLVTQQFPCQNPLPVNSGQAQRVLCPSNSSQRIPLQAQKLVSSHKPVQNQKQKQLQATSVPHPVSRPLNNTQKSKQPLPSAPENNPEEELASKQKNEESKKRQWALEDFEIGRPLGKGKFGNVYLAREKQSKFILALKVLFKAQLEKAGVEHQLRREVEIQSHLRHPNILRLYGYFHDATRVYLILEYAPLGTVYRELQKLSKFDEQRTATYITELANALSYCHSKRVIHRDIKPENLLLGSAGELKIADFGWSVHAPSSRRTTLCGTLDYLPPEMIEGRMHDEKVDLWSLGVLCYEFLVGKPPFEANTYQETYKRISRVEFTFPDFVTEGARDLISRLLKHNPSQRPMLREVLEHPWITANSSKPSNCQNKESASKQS
# [8] = biological target: T2, Transcription intermediary factor 1-alpha (Homo sapiens) (UniProt O15164)
# T2 sequence (whole entry): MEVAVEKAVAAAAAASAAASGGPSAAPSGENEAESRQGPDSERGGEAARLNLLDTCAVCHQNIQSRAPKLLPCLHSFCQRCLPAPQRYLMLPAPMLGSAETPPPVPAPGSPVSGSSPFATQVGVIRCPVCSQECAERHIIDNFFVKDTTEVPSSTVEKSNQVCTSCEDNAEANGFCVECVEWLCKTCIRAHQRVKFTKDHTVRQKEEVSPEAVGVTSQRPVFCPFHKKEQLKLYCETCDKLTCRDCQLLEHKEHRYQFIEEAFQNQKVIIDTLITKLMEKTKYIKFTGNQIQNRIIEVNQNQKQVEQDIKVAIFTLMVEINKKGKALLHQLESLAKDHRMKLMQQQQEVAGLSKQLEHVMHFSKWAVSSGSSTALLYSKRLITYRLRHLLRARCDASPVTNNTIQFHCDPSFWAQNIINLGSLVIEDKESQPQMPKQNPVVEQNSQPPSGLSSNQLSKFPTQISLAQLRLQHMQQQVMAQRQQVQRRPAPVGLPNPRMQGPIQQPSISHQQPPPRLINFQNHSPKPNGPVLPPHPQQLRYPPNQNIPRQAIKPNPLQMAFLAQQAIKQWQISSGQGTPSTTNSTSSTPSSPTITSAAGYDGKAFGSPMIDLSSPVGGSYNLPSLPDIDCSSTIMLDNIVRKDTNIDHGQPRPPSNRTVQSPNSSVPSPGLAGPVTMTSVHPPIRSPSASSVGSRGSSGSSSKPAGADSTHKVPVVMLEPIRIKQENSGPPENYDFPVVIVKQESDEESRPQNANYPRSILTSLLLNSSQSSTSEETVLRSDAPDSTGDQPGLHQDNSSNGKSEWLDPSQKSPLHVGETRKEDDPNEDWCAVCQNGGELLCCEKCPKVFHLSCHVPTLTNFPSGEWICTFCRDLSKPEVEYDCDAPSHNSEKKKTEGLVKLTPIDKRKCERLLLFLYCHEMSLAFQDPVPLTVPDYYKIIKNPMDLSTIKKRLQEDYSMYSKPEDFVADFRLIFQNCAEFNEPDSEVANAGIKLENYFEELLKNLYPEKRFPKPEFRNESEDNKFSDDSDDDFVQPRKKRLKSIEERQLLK
# Sequence of Tyrosine-protein kinase ABL1 (Homo sapiens) (P00519 whole entry): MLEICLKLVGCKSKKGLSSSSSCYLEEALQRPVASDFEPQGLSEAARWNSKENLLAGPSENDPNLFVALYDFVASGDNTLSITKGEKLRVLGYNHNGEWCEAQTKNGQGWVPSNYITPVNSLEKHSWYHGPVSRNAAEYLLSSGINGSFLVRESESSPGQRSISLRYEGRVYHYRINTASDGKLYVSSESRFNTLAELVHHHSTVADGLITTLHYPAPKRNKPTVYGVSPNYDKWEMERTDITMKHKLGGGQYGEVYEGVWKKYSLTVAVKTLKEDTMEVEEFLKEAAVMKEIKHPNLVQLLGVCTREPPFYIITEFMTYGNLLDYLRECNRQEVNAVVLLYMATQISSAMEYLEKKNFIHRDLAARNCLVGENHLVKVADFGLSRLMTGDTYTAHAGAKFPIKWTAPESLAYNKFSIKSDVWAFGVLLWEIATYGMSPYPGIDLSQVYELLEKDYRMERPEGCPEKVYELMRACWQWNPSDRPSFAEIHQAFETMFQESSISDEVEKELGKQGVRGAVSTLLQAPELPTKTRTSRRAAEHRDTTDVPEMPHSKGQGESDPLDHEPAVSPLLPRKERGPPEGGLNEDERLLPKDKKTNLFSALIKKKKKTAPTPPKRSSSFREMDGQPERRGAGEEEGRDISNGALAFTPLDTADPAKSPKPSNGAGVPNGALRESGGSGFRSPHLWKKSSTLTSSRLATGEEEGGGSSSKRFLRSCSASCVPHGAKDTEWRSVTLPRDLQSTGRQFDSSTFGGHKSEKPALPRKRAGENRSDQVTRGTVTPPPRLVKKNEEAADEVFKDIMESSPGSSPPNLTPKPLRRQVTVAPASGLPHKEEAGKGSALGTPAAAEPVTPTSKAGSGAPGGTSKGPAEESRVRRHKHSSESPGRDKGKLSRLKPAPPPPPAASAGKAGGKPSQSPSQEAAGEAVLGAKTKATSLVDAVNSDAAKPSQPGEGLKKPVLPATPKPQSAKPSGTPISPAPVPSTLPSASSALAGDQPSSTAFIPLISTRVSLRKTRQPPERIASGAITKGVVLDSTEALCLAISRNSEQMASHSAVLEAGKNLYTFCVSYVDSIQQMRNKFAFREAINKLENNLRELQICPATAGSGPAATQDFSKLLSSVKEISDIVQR
SMILES,ΔTm [1] [°C],ΔTm [2] [°C],ΔTm [3] [°C],ΔTm [4] [°C],ΔTm [5] [°C],ΔTm [6] [°C],ΔTm [7] [°C],ΔTm [8] [°C]
Cc1ncsc1-c1ccc([C@H](C)NC(=O)[C@@H]2C[C@@H](O)CN2C(=O)[C@@H](NC(=O)CNC(=O)c2ccc(F)c(-c3ccc(N4C[C@@H](C)N(C)[C@@H](C)C4)c(NC(=O)c4c[nH]c(=O)cc4C(F)(F)F)c3)c2)C(C)(C)C)cc1,-0.64,-6.28,-0.94,0.81,-3.51,-15.7,-5.35,1.29
CC(=O)NCC(=O)N1CCC[C@@H]1B(O)O,0.26,-0.72,1.18,-0.18,-0.78,0.14,-1.86,0.93
NC(=O)c1cc(F)cc2c1C(=O)N(C1CCN(C3CCC(F)(F)CC3)CC1)C2,0,-1.47,0.02,0.25,-0.85,0.19,-1.86,1.35
CC(=O)O[C@]1(C(C)=O)CC[C@H]2[C@@H]3CCC4=CC(=O)CCC4=C3[C@@H](c3ccc(N(C)C)cc3)C[C@@]21C,0.29,-2.72,-0.32,0.22,-0.83,-0.05,-1.14,-1.79
Cn1c(OC[C@H]2CC[C@H](C(F)(F)F)CC2)nn2c(C3CCOCC3)ncc2c1=O,0.42,-3.44,-0.19,-0.45,0.18,0.06,-2.37,-1.13
Cc1nnn(C)c1-c1cnc2c3cc4cnn(C)c4cc3n([C@H](c3ccccc3)C3CCOCC3)c2c1,0.34,22.9,-0.73,0.09,-1.29,0.17,-2.95,0.06
COc1nc(N)nc(Nc2cc(S(N)(=O)=O)ccc2N[C@@H](c2cccc3c2OC(F)(F)O3)c2ncccc2Cl)n1,1.16,-2.02,-0.4,0.06,-3.33,-12.4,-1.68,0.11
Cc1cc(OCCCNCC(C)(C)C(N)=O)ccc1Cc1c(O[C@@H]2O[C@H](CO)[C@@H](O)[C@H](O)[C@H]2O)n[nH]c1C(C)C,0.7,-2.92,0.08,-0.08,-0.66,0.38,-2.36,0.9
COc1ccc(N2CCN(C(=O)c3cc4c(s3)-c3ccccc3S(=O)(=O)C4)CC2)cc1,0.15,-2.04,0.12,-0.01,-0.71,0.36,-1.67,0.69
CC(C)(C)NS(=O)(=O)c1ccc(NC(=O)[C@H](Cc2ccccc2)NC(=O)c2ccc(F)cc2)cc1,2.48,-1.97,0.06,0.21,2.59,-3.67,-0.32,-0.1
C[C@@H](Nc1nc2c(cnn2C2CCCC2)c(=O)[nH]1)C(=O)N1CC[C@H](F)C1,0.58,-2.88,0.63,-0.33,1.37,0.07,-2,0.97
Cc1cc(Cn2c(=O)n(Cc3cnc(C)s3)c(=O)c3cc(S(=O)(=O)NC4(C)CC4)ccc32)n(C)n1,0.2,-4.6,0.24,0.39,-0.6,0.1,-3.34,-1.26
CC(=O)N1CCC(Nc2cc(C(=O)NC[C@H](O)CN3CCc4ccccc4C3)ncn2)CC1,0.44,-0.33,0.19,0.07,0.18,0.06,-0.79,-0.38
Cc1cc(C)c(-c2[nH]nc(C)c2C)cc1C(=O)N1CC(c2ccc(C#N)cc2)C1,1.06,-3.66,-0.16,-0.21,-0.42,0.26,-2.18,-0.05
C[C@H](NC(=O)CCc1nc2ccccc2c(=O)[nH]1)c1ccccc1,0.18,0.84,0.79,0.42,-0.21,0.83,-1.25,0.31
Nc1ncnc2c1nc(NCc1ccc(-c3ccccc3)cc1)n2[C@@H]1O[C@H](CO)[C@@H](O)[C@H]1O,1.36,-3.1,0.21,-0.22,-0.69,0.28,-1.41,-0.53
C[C@@H]1O[C@@H](CC(=O)O)CC2=C1C(=O)c1c(O)cccc1C2=O,0.53,-3.04,0.21,-1.39,-2.21,-0.24,-2.94,-2.3
Cc1[nH]nc(C(F)(F)F)c1Cc1sc2c(c1C(=O)N1C[C@](C)(O)CO1)c(=O)n(C)c(=O)n2C(C)C,0.25,1.76,1.15,-0.46,-0.31,0.35,-1.82,1.02
CC(=O)N[C@@H](CCCCNC(=O)CSCCNC(=O)CCNC(=O)[C@H](O)C(C)(C)COP(=O)(O)OP(=O)(O)OC[C@H]1O[C@@H](n2cnc3c(N)ncnc32)[C@H](O)[C@@H]1OP(=O)(O)O)C(N)=O,0.23,-2,-0.07,-0.41,-0.08,-0.01,-0.37,1.51
O=C(NCc1ccc(Cl)cc1)C1CCN(S(=O)(=O)c2cc(Cl)cc(Cl)c2)CC1,0.35,-2.83,0.17,-0.37,-1.43,0.06,-1.55,0.02
